# Measurements as given in PubChem BioAssay AID743262 (National Center for Advancing Translational Sciences (NCATS), 2014).
# Hit rate of the full screen: of about 1,300 compounds, about 25 (2%) were called active. Roughly 9% stayed inconclusive and do not appear here. Calls follow the shape of the dose curve; as a rule, active = well fitted activation curve with a large enough effect; inconclusive = small, poorly fitted or top-dose-only effect; inactive = flat fitted curve, though single readings scatter. What follows is part of a selection rich in actives, with near analogues and random picks from the rest. Where a call stands in place of a potency, no number is given.
# Target: Glucagon-like peptide 1 receptor (Homo sapiens) (UniProt P43220)
# Sequence (P43220 whole entry, looked up): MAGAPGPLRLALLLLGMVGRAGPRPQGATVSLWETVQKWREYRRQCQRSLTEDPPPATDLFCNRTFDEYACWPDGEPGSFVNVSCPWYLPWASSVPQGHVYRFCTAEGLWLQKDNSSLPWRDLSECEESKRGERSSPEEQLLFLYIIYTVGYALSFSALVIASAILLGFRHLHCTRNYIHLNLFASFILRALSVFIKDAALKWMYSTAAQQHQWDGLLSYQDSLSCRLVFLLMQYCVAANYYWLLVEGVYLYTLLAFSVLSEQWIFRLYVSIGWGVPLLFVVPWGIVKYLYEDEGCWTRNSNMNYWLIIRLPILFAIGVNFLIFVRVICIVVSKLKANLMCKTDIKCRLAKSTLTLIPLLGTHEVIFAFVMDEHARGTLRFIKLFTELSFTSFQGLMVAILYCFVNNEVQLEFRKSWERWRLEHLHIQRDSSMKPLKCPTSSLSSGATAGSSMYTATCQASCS
# Test: qHTS of GLP-1 Receptor Agonists: Hit Validation
# Settings: HEK293 GLP-1R, cAMP-response luciferase, 4-6 h; series mostly up to 46.1 µM
# Description: The overall goal of this project was to develop a novel assay for discovering small molecule ligands for class B1 G protein-coupled receptors (GPCRs). Very few agonists (or inverse agonists) with generally weak activity for this entire group of physiologically important receptors are known to date. To establish proof-of-principle that this critical bottleneck can be overcome with a suitable screening approach, our studies focused on the class B1 receptor for glucagon-like peptide-1 (GLP-1R), a potential therapeutic target for diabetes and neurodegenerative disease. The assay was developed in a "mix and measure" format using a cell-based functional readout. Toward this goal, stably transfected HEK293 cell clones were established that co-express (i) a cAMP-responsive luciferase reporter gene, and (ii) GLP-1Rs that upon ligand interaction either stimulate (agonists) or inhibit (inverse agonists) luciferase activity. In different cell lines to be used for screening, expressed GLP-1Rs are specifically optimized for high sensitivity detection of either weak agonists (hypersensitive receptor) or inverse agonists (constitutively active receptor mutant). In addition, control cell lines were developed that express either the cAMP-responsive reporter gene without recombinant GLP-1Rs (enabling initial exclusion of GLP-1R independent effects of candidate probes), or the reporter gene together with wild type GLP-1Rs (for confirmation of probe activity at this receptor), or the reporter gene in combination with the constitutively active orphan receptor GPR119 (enabling initial exclusion of GLP-1R independent inhibitory effects of candidate inverse agonists). To that end, this assay was optimized for 1536-well format and screened against the MLSMR. NIH Molecular Libraries Probe Production Network [MLPCN] NIH Chemical Genomics Center [NCGC] Grant: NS064851 PI Name: Martin Beinborn, Tufts Medical Center
# In a white solid 1536-well plate, 6 uL of cells are dispensed in DMEM without phenol red, 10% Nu serum, and 1% pen-strep medium. The plates are then incubated for 12 hours at 37 deg C at 5% CO2 before 23 nL of compounds are added. After a 4-6 hr incubation at37 deg C and 5% CO2, 3 uL of detection reagent are added and after a 12 min incubation at RT, a luminescent read is obtained on the ViewLux.
# Potency is read from the fitted curve at half-maximal effect.
row,Structure (SMILES),Potency
1,c1ccc(Cn2nnc3c(N4CCC5(CC4)OCCO5)ncnc32)cc1,inactive
2,CCOC(=O)c1c(NC(=O)COC)sc(C)c1C,inactive
3,CCCOc1ccc2c(=O)c(-c3cc(C(=O)OC)oc3C)c(C)oc2c1,inactive
4,COc1ccc(C2=Nn3c(nnc3-c3ccccc3Cl)SC2)cc1OC1CCOC1 (stereo unspecified),13 µM (active)
5,O=C(NCc1cccs1)c1cccc2c(-c3cccnc3)coc12,9.2 µM (active)
6,CSc1nnc(C)c(/C=C/Nc2ccc(F)cc2)n1,inactive
7,COc1ccc(Cc2noc(-c3ccc(OC)c(OC)c3)n2)cc1OC,inactive
8,CCOC(=O)c1cnc2c(c(C)nn2CC)c1NC1CC1,inactive
9,COCCNc1nc(Nc2ccccc2Cl)c2sccc2n1,inactive
10,COc1ccc(-c2nnc(OCc3nc4ccccc4n3C)c3ccccc23)cc1,inactive
11,COc1ccc(C2CC(c3ccc(OC)c(OC)c3)=NN2C(=O)c2ccccc2)cc1 (stereo unspecified),inactive
12,COc1ccc(C(=O)c2cc([N+](=O)[O-])ccc2N2CCOCC2)cc1,inactive
13,COc1ccc(C2=Nn3c(nnc3-c3ccco3)SC2)cc1,inactive
14,COc1ccc(-c2nc(C#N)c(NC(C)c3ccccc3)o2)cc1OC (stereo unspecified),inactive
15,Cc1c(C)n(Cc2ccccc2)c2ncnc(NCCO)c12,inactive
16,CC1CN(c2nc(N(C)c3ccccc3)nc(N)c2[N+](=O)[O-])CC(C)O1 (stereo unspecified),inactive
17,Cc1nn(-c2ccccc2)c(Cl)c1/C=N/NC(N)=O,inactive
18,CCc1ccc(C(=O)COC(=O)c2cc([N+](=O)[O-])ccc2NCCO)cc1,inactive
19,COc1ccc(-c2cc(C(=O)N3CCCC(C(F)(F)F)C3)c3ccccc3n2)cc1OC (stereo unspecified),inactive
20,Cc1nc(N2CCOCC2)c2c(C)c(C(=O)Nc3ccccc3C(F)(F)F)sc2n1,inactive
21,COc1cccc(OCCNc2cc(N3CCOCC3)ccc2[N+](=O)[O-])c1,inactive
22,CCOc1ncccc1C(=O)OCc1ccc(C(=O)OC)o1,inactive
23,COc1cc2c(cc1OC)CN(C(=O)c1ccc(S(=O)(=O)N(C)c3ccccc3)cc1)CC2,inactive

row,Structure (SMILES),Potency
1,C=CCN1N=C(c2ccc(Cl)s2)CSC1=O,inactive
2,COc1cc2c(cc1OC)CN(C(=O)c1ccc(N3CCCC3)c([N+](=O)[O-])c1)CC2,inactive
3,CCOC(=O)C1(C)CCCN(C(=O)c2cc(C)oc2C)C1 (stereo unspecified),inactive
4,CC(=NNC(=S)Nc1ccc(C)cc1)c1ccccn1,inactive
5,COc1cccc(OC)c1C(=O)Nc1ccc(C(=O)c2ccncc2)cc1,inactive
6,COCCNc1nc(Nc2ccc(C)cc2C)c2sccc2n1,9.2 µM (active)
7,CCOC(=O)c1c(C)[nH]c(C)c1C(=O)COC(=O)c1sccc1C,inactive
8,COc1ccc([N+](=O)[O-])cc1NS(=O)(=O)c1cc(C(=O)N2CCN(C)CC2)ccc1OC,inactive
9,COc1ccc(Cn2c(SCC#N)nc3ccc(N4CCOCC4)cc3c2=O)cc1,inactive
10,O=C(Nc1ccccc1)OCc1cc(-c2ccccc2Cl)on1,inactive
11,COC(=O)CSc1ncnc2scc(-c3ccccc3)c12,inactive
12,CC(=O)Nc1cc(-c2ccccc2Cl)cn2c(-c3ccc(S(C)(=O)=O)cc3)cnc12,inactive
13,C=CCOc1ccc(CNc2nccs2)cc1OCC,inactive
14,Cc1cc(C)n(-c2nnc3n2N=C(c2c[nH]c4ccccc24)CS3)n1,inactive
15,COc1ccc(/C=N/n2c(-c3ccc(C)cc3)n[nH]c2=S)cc1OC,inactive
16,N#Cc1c(-c2ccc(F)cc2)noc1N,inactive
17,Nc1nnc(-c2cn(-c3ccccc3)nc2-c2ccccc2)o1,5.17 µM (active)
18,COC(=O)c1ccc(CSc2nnc3nc(C)cc(C)n23)cc1,inactive
19,COc1cc2c(cc1OC)C1=C(C#N)CCC(=NC(=O)c3ccc(Cl)cc3)N1CC2,inactive
20,CCOC(=O)c1c(C)[nH]c2cc(Br)c(O)cc12,inactive
21,CCCc1cc(-c2ccc(O)c(OCC)c2)c(C#N)c(N)n1,inactive
22,CCOCCCn1c(=NC(=O)c2cccnc2)c(C(=O)OCC)cc2c(=O)n3ccccc3nc21,inactive
23,CCN(CC)CC(=O)Nc1scc2c1c(=O)oc1ccccc12,8.2 µM (active)

row,Structure (SMILES),Potency
1,COC(=O)CCSCC(=O)N1N=C(c2ccc(OC)cc2)CC1c1cccc(OC)c1OC (stereo unspecified),inactive
2,COc1cc2c(cc1OC)C(C)N(C(=O)C1COc3ccccc3O1)CC2 (stereo unspecified),inactive
3,CCOC(=O)c1c(NC2OC(=O)c3c2ccc(OC)c3OC)sc(C(=O)OC(C)(C)C)c1C (stereo unspecified),inactive
4,COc1cc(C#Cc2ccc3cc(CCO)oc(=O)c3c2)cc(OC)c1,inactive
5,CCOC(=O)c1c(C)n(-c2ccccc2)c2ccc(OCCN(C)C)cc12,inactive
6,CCC(=O)Nc1sc2c(c1C#N)CCCCC2,inactive
7,COc1ccc(CSc2nnnn2-c2ccccc2)cc1,inactive
8,CN(C)c1ncnc2sc(-c3ccccc3)cc12,inactive
9,COc1cc(SC)ccc1C(=O)OCc1nc2ccsc2c(=O)[nH]1,inactive
10,COC(=O)c1ccc(Cn2nc(-c3cc(C)ccc3C)ccc2=O)cc1,inactive
11,COc1ccc(CCN(C)C(=O)CCc2nnc(-c3ccccc3)o2)cc1OC,inactive
12,Cc1c(C(=O)N(C)C(C)c2ccccn2)oc2c(F)cccc12 (stereo unspecified),inactive
13,COc1ccc(OC)c(-c2nnc3n2N=C(c2ccc(OC)c(OC)c2)CS3)c1,1.64 µM (active)
14,CC(=O)Nc1nc(CC(C)C)cc2c1c(=O)oc1ccccc12,inactive
15,Cc1ccccc1Nc1nc(N)nc(-c2oc3ccccc3c2C)n1,inactive
16,COc1ccc(-c2cc(C3CC3)nc(N)c2C#N)cc1,inactive
17,CCSc1cc(C)nc2c(-c3ccccc3)c(C)nn12,inactive
18,CC(CCc1ccco1)NC(=O)c1cccc2c1C(=O)N(C1CCCCC1)C2 (stereo unspecified),inactive
19,NS(=O)(=O)c1cccc(NC(=O)Nc2ccccc2)c1,inactive
20,CCOc1ccc(C(C)=O)cc1COC(=O)CCc1cc(OC)c(OC)c(OC)c1,inactive
21,Cc1ccc(NC(=O)Nc2ccc([N+](=O)[O-])cc2)nc1,inactive
22,C=CCSc1nc2c(c(=O)[nH]c(=O)n2C)n1CC,inactive
23,CCOC(=O)c1c(NC(=O)Cc2ccccc2)sc2c1CCN(CC)C2,inactive

row,Structure (SMILES),Potency
1,CCOC(=O)n1c(=O)n(Cc2ccccc2Cl)c2ccccc21,inactive
2,O=[N+]([O-])c1cnccc1NC1CCCCC1,inactive
3,CCOc1ccc(-c2nnc3n2N=C(c2ccc(OC)cc2)CS3)cc1,inactive
4,COc1ccc(-c2nc(C#N)c(NCc3ccc(C)cc3)o2)cc1OC,inactive
5,O=c1[nH]n(CC2COC3(CCCCC3)O2)c(=O)c2ccccc12 (stereo unspecified),inactive
6,Cc1ccc(C)c(S(=O)(=O)Nc2cc3c4c(c2)CCC(=O)N4CCC3)c1,inactive
7,CCN=C1S/C(=C\c2cn(CC)c3ccccc23)C(=O)N1CC,inactive
8,CN(C)c1ccc(N=Nc2ccccc2C(=O)OCC(=O)Nc2ccccc2C(F)(F)F)cc1,inactive
9,CCCn1c2ccc(F)cc2c2nnc(SCCN3CCOCC3)nc21,inactive
10,C/C(=N\Nc1nc2ccccc2[nH]1)c1ccc(C)o1,inactive
11,CCOc1ccc(Br)cc1S(=O)(=O)Nc1ccc(C(=O)OCC(=O)N(C)c2ccccc2)cc1,inactive
12,CCOC(=O)c1nnn(-c2nonc2N)c1-c1cccs1,inactive
13,c1cc2c(cc1C1=Nn3c(nnc3C3CCCCC3)SC1)OCO2,inactive
14,O=C1CN(c2nc(-c3cccnc3)nc3sc4c(c23)CCCC4)CCN1,inactive
15,COc1ccc(C2=Nn3c(nnc3-c3ccccn3)SC2)cc1OC,inactive
16,COc1cccc(C(C)(O)c2nc(-c3ccc(OC)c(OC)c3)cs2)c1 (stereo unspecified),inactive
17,COc1ccc(CN(C)Cc2nc(Cc3ccccc3Cl)no2)cc1OC,16.4 µM (active)
18,Fc1ccccc1COc1ccc(Br)cc1CNCc1cccnc1,inactive
19,CC(=O)c1oc2ccccc2c1NC(=O)CN1CCCCC1,inactive
20,CCOC(=O)c1sc(NC(=O)/C=C/c2cnn(CC)c2C)c(C(=O)OCC)c1C,inactive
21,CCc1ccc(C(=O)COC(=O)c2cc([N+](=O)[O-])ccc2N2CCOCC2)cc1,inactive
22,CCCCCCSC1=C(C#N)C(c2ccc(O)cc2)CC(=O)N1 (stereo unspecified),inactive
23,COc1ccc(-c2cnc3c(NC=O)cc(-c4ccccc4OC)cn23)cc1OC,8.2 µM (active)

row,Structure (SMILES),Potency
1,COc1cc(SC)ccc1C(=O)Nc1ccccc1,inactive
2,COc1ccc(CCN(C)C/C=C/c2ccccc2[N+](=O)[O-])cc1OC,inactive
3,CC(C)Cn1cnc2c(SCc3ccccc3F)nc(N)nc21,inactive
4,COc1ccc(C2=NN(C(C)=O)C(c3cccs3)C2)cc1OC (stereo unspecified),inactive
5,CCOC(=O)c1sc(NC(=O)C2=COCCO2)c(C#N)c1C,inactive
6,Clc1ccccc1Nc1nc(NCC2CC2)nc2ccsc12,inactive
7,COc1ccc(C(=O)NCC2(c3ccc(OC)c(OC)c3)CCCC2)cc1OC,inactive
8,COc1ccc(C2=Nn3c(nnc3-c3ccccc3)SC2)cc1OC,inactive
9,Nc1nc2sc3c(c2c(=O)s1)CCCC3,inactive
10,O=c1c2c3c(sc2nc(NCCO)n1Cc1ccco1)CCCCC3,inactive
11,COc1cc(-c2cnc3c(NC=O)cc(-c4ccccc4Cl)cn23)cc(OC)c1OC,5.8 µM (active)
12,COc1ccccc1Nc1cc(C(=O)NCc2cccnc2)c2ccccc2n1,inactive
13,C=CCn1c2ccccc2c(=O)c2cc(C#CC3(O)CCCCC3)ccc21,inactive
14,COC(=O)[C@@H]1CCCN1C(=O)c1cc(COc2cccc3cccnc23)on1,inactive
15,CCOC(=O)c1cn(-c2ccccc2)nc1-c1ccncc1,inactive
16,COc1ccc(C2=Nn3c(nnc3C3CCCCC3)SC2)cc1OC,8.2 µM (active)
17,COc1ccccc1N1CCN(C(=O)/C=C/c2ccco2)CC1,inactive
18,COCc1cccc(-c2csc(C(C)(O)c3cccc(F)c3)n2)c1 (stereo unspecified),inactive
19,COc1cc(-c2nc(Cc3ccccc3Cl)no2)cc(OC)c1OC,inactive
